From PubChem BioAssay

What was measured:
[1] = target: Tumor necrosis factor receptor superfamily member 10B (Homo sapiens) (UniProt O14763); experiment: viability loss of caspase-8 NB7 cells with TRAIL – with/without TRAIL, luminescence panel, confirmation (AID 651596); conditions: NB7 neuroblastoma + caspase-8, TRAIL sensitization, NB7 Caspase-8, with TRAIL, mean of runs, at 10 µM, stronger effect = higher value
[2] = as above; conditions: NB7 neuroblastoma + caspase-8, without TRAIL, NB7 Caspase-8, without TRAIL, mean of runs, at 10 µM

Chain of Tumor necrosis factor receptor superfamily member 10B (Homo sapiens) (O14763 whole entry, looked up): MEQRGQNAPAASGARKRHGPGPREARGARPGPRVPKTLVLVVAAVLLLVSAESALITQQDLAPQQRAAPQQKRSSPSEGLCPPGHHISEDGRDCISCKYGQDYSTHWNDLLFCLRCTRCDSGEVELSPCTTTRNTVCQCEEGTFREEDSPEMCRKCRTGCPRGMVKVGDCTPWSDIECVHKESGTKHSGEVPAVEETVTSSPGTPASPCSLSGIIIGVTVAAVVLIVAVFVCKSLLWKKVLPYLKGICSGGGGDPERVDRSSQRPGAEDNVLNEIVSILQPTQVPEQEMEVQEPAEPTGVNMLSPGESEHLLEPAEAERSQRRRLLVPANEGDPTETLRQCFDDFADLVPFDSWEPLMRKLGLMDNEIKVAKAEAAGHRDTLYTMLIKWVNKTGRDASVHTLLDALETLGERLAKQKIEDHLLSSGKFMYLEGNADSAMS

Row | SMILES | activity [1] | activity [2]
1 | Cc1cccc(NC(=O)c2ccc3c(c2)OCCO3)c1 | 85% | 83.5%
2 | Cc1ccc(C2=NN(C(=O)CCl)C(c3ccco3)C2)o1 (stereo unspecified) | 98.5% | 98.2%
3 | Oc1ccccc1-c1n[nH]c(-c2ccccc2O)n1 | 47.8% | 48.6%
4 | c1ccc2[nH]c(-c3ccc4c(c3)OCO4)nc2c1 | 77.4% | 79.3%
5 | COc1cccc(/C=C/C(=O)Nc2ccc3c(c2)OCCO3)c1OC | 83.7% | 82%
6 | CCN1CCN(Cc2ccc(NC(=O)c3cc(NC(=O)c4cncc(-c5cccs5)c4)cc(OC)c3)cc2C(F)(F)F)CC1 | 68% | 91.9%
7 | CN(C)c1ccc(-c2nc3ccccc3n2C)cc1 | 92.3% | 89.8%
8 | Cc1ccc(OCC(=O)Nc2ccccc2C(N)=O)cc1 | 66.8% | 68.1%
9 | Cc1ccc(C(=O)N/C(=C\c2ccc(-c3ccccc3[N+](=O)[O-])o2)C(=O)NCCCN2CCOCC2)cc1 | 24.6% | 48.9%
10 | CCC(=O)c1ccc(/C=C/c2nc3ccccc3n2C)o1 | 61.2% | 54.8%
11 | Cc1ccc(C(=O)N/N=C\c2cccc(OC(=O)c3cccc(F)c3)c2)cn1 | 37.2% | 36.8%
12 | COc1ccc(C(=O)N/N=C/c2cccnc2)cc1 | 34.2% | 40%
13 | Cc1cc(N/N=C/c2ccccc2Cl)nc(NCc2ccccc2)n1 | 37.5% | 34.1%
14 | O=C(CSc1nc2ccccc2c(=O)[nH]1)Nc1ccc([N+](=O)[O-])cc1 | 35.1% | 31.3%
15 | Clc1ccc(CSc2nc3ccncc3[nH]2)cc1 | 96.8% | 96.1%
16 | CC(=O)Nc1cccc(-c2csc(Nc3ccc(C)cn3)n2)c1 | 49.5% | 30.4%
17 | CCN1CCC(O)(/C=C/c2ccc(C(C)C)cc2)C(C(=O)/C=C/c2ccc(C(C)C)cc2)C1 (stereo unspecified) | 87.8% | 82.8%
18 | COc1cccc(C=NNc2nnc(NN=Cc3cccc(OC)c3OC)c3ccccc23)c1OC | 83.2% | 75%
19 | CC(=O)Oc1ccc(/C=N\NC(=O)c2cc3c(ccc4ccccc43)o2)cc1 | 64.6% | 67.7%
20 | CCN1CCN(c2ccc(S(=O)(=O)N3CCCCC3)cc2NC(=O)/C=C/c2ccc(OC(F)F)cc2)CC1 | 3.5% | 5.28%
21 | Cc1ccc(CSc2nc3ncccc3[nH]2)cc1 | 71% | 68.2%
22 | CCCC(=O)N1CCN(c2ccc(NC(=O)c3cc4ccccc4o3)cc2Cl)CC1 | 83% | 58.6%

Row | SMILES | activity [1] | activity [2]
23 | Cc1ccc(C2CC2c2n[nH]c(=S)n2-c2ccc(Cl)cc2)cc1 (stereo unspecified) | 63% | 45.3%
24 | O=C(Nc1ccc(-c2nc3ccccc3o2)cc1)C1CCCO1 (stereo unspecified) | 51.7% | 43%
25 | CN(C)c1cccc(/C=C(\C#N)c2ccccc2)c1 | 28.8% | 40.8%
26 | CCN1CCN(Cc2ccc(NC(=O)c3cc(NC(=O)C(=O)c4c[nH]c5ccccc45)cc(OC)c3)cc2C(F)(F)F)CC1 | 82.2% | 77.7%
27 | Nc1nn2cc(-c3ccc(Br)cc3)nc2c2ccccc12 | 53.9% | 47.2%
28 | CCN(CC)S(=O)(=O)c1cc(NC(=O)Cn2ncc(Cl)c(Cl)c2=O)ccc1C | 99.5% | 99.6%
29 | CC1(C)CC(=O)C=C(c2ccc(-c3ccc4[nH]ccc4c3)cc2)C1=O | 67.8% | 64.4%
30 | CCc1ccc(/C=N/NC(=O)c2c[nH]c3ccccc23)s1 | 21.7% | 20.4%
31 | COc1ccc(-c2cc3nc4n(c(=O)c3s2)CCC4)cc1 | 71.1% | 70.4%
32 | Cc1nc(-c2ccc(NC(=O)CC(C)C)cc2)cs1 | 51.7% | 55.5%
33 | COc1ccc(C2NN=C(c3ccc(C)cc3)S2)cc1OC (stereo unspecified) | 60% | 55%
34 | CCCCCCC[N+](CC)(CC)CCCCc1ccc(Cl)cc1 | 43.9% | 47.1%
35 | Cc1ccc(C(=O)O/N=C(\N)c2ccc(Br)cc2)cc1C | 82.5% | 88.2%
36 | COc1ccc(OC)c(S(=O)(=O)Nc2ccc(-c3ccc4nncn4n3)cc2)c1 | 57.5% | 59.3%
37 | CCOC(=O)C1=CCN(S(=O)(=O)c2ccccc2C)C1c1ccc(Cl)cc1 (stereo unspecified) | 10.1% | -8.28%
38 | O=C(Nc1nnc(SCC(=O)N2CCOCC2)s1)c1ccccc1 | 80% | 77.4%
39 | S=c1nc[nH]c2c1ncn2C1CCCO1 (stereo unspecified) | 17.8% | 47.4%
40 | Nc1ccccc1C=C1Cc2ccccc2C1=O | 58.5% | 50%
41 | COc1ccc2cc3cc(C(=O)N4CCCCCC4)oc3nc2c1 | 45.1% | 41.9%
42 | N=c1cc(C2(O)CCCCC2)n2c(nc3ccccc32)s1 | 93.5% | 89%
43 | Nc1c(N(C(=O)Nc2ccc(Cl)c(Cl)c2)C2CCCC2)c(=O)[nH]c(=O)n1Cc1ccccc1 | 46.5% | 46%
